PubChem BioAssay (EPA / NIEHS)
Inconclusive results are not listed. Active and inactive are the calls of the source. Rule for the calls: active = hit-call score of the fitted dose curve at least 0.9, where 1 is the maximum; inconclusive = response in the unintended direction; inactive = score below 0.9.

Experiments:
[1] = molecular target: Estrogen receptor (Homo sapiens) (UniProt P03372); assay: OT_ER_ERaERa_1440: Odyssey Thera (OT) 24-hour HEK293T Protein-Complementation Assay for Estrogen Receptor-alpha/-alpha Homodimer (AID 2283349);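 note: hits raise fluorescence above DMSO for agonists and antagonists alike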
Outline: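 Readout is the rise in mean fluorescence from reporter fragment complementation when ERα LBD (aa 310-547) units dimerize in HEK293T cells. Measured 24 h after dosing and analysed as increase over DMSO control.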

[2] = molecular target: Estrogen receptor (Homo sapiens) (UniProt P03372); assay: OT_ER_ERaERa_0480: Odyssey Thera (OT) 8-hour HEK293T Protein-Complementation Assay for Estrogen Receptor-alpha/-alpha Homodimer (AID 2283351);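 note: rise in fluorescence from reassembled reporter fragments on ERα LBD homodimer in nucleus or whole cell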
Outline: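 Binding reporter in which dimerisation of ERα LBD (aa 310-547) fusions reconstitutes a fluorescent reporter in HEK293T cells. Compounds incubated 8 h; mean fluorescence intensity increase versus DMSO scored.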

[3] = molecular target: Estrogen receptor (Homo sapiens) (UniProt P03372); assay: NVS_NR_hER: NovaScreen (NVS) Nuclear Receptor Binding Assay for human Estrogen Receptor (ER) (AID 2283348)
Outline: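 Cell-free radioligand binding with protein extracted from MCF7 cells; scintillation counting 18 hours after dosing. Loss of signal versus DMSO baseline read as displacement; primary single-concentration screen at 25 uM in duplicate, actives retested in concentration series.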

Chain of Estrogen receptor (Homo sapiens) (P03372 whole entry, looked up, the tested form may be a part): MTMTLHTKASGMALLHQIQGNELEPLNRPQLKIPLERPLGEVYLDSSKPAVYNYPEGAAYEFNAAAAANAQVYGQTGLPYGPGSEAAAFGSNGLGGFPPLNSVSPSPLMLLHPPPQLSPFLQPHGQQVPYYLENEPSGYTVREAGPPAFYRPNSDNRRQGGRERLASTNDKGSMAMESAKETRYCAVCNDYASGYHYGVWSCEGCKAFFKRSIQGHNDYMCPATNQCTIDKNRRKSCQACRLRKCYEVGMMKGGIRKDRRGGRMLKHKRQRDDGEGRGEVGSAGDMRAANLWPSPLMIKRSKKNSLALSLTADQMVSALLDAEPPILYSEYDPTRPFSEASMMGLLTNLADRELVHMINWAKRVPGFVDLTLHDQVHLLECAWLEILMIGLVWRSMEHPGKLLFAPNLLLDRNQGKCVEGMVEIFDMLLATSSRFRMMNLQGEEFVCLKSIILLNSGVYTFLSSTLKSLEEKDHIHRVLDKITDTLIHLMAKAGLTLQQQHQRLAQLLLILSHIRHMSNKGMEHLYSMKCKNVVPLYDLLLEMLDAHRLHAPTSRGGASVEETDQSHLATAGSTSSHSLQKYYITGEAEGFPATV

SMILES | outcome [1] | outcome [2] | outcome [3]
O=C(c1ccccc1)C1CCC1 | inactive | inactive | –
CCOC(=O)CC | inactive | – | –
O=C(O)CCCC[C@@H]1SC[C@@H]2NC(=O)N[C@@H]21 | inactive | inactive | inactive
